Pol kappa inh = qHTS for Inhibitors of Polymerase Kappa. DNA polymerase kappa (Homo sapiens), Q9UBT6. hit rate 0.53% among 400,000. Potency, µM (series often up to 107 µM), hits mostly inhibitors. AID 588579, 2011. purified Pol kappa, fluorescent DNA synthesis assay, 10 min
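Inhibition of 10 nM Pol kappa is measured by a fluorescent read-out at 0 and 10 min following addition of 50 nM substrate (final), with a 15-min room-temperature compound preincubation.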
FEN1 inh = qHTS Assay for the Inhibitors of Human Flap endonuclease 1 (FEN1); P39748; Recombinant FEN1 flap cleavage, fluorescence, 15 min; Potency, µM (series often up to 114 µM), hits mostly inhibitors; hit rate 0.35% among 390,000; AID 588795, 2011; note: nearly all actives have a fitted effect of over 65% in size
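Quantitative HTS format: each compound was titrated, incubated with 10 nM nuclease for 15 min at room temperature, then challenged with flap substrate at 50 nM final. Signal change over 15 min gave concentration–effect curves.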
WRN helicase inh = qHTS for Inhibitors of WRN Helicase; Bifunctional 3'-5' exonuclease/ATP-dependent helicase WRN (Homo sapiens), Q14191; WRN helicase unwinding, fluorescent forked duplex, kinetic; Potency, µM (doses to about 114 µM), usual class: inhibitors; hit rate 0.46% among 360,000; AID 651768, 2012; note: nearly all actives have a fitted effect of over 55% in size
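WRN at 20 nM final was preincubated with compound for 15 min at room temperature; reaction started with 100 nM forked duplex oligonucleotide carrying fluorophore and quencher plus 2 mM ATP (final). Unwinding followed kinetically by red fluorescence (ex 525/em 598 nm).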
POLH inh = qHTS for Inhibitors of Polymerase Eta | recombinant Pol eta, fluorescent DNA replication assay | DNA polymerase eta (Homo sapiens), Q9Y253 | hit rate 1.2% among 390,000 | Potency, µM (doses to about 114 µM), hits mostly inhibitors | AID 588591, 2011
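Fluorescent replication assay: 50 nM final substrate added after a 15 min room-temperature compound preincubation with 10 nM enzyme. Signal taken at 0 min and again at 10 min.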
POLB inh = qHTS Assay for Inhibitors of DNA Polymerase Beta; P06746; Pol beta primer extension/strand displacement, fluorescence kinetic; Potency, µM (titrated, usually from 114 µM), usual class: inhibitors; hit rate 1.3% among 340,000
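Reaction started by 50 nM substrate onto compound-treated Pol beta (10 nM, 15 min preincubation, room temperature); plates read at 0 min and 10 min. Normalized concentration-effect data fitted by four-parameter Hill equation.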
Pol iota inh = qHTS for Inhibitors of Polymerase Iota | hit rate 1% among 390,000 | Pol iota fluorescent replication assay, 10 min | DNA polymerase iota (Homo sapiens), Q9UNA4 | Potency, µM (series often up to 115 µM), hits mostly inhibitors
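Fluorescent replication assay read twice, at 0 min and 10 min after adding 50 nM (final) substrate. Enzyme (10 nM) and compounds were first incubated 15 min at room temperature; enzyme-free buffer wells were negative controls.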
Each line names hits and unclear results; the compound was inactive in the other large screens. An excerpt weighted towards active compounds, which were near 2.4% of everything screened. Calls come from the whole dose curve; as a rule, active = well fitted curve in the direction sought with a large enough effect; inconclusive = small, poorly fitted or top-dose-only effect, or another doubt; inactive = no such curve, though single readings can be large; an effect the other way counts as inactive or inconclusive.

O=c1ccn([C@@H]2O[C@H](COP(=O)(O)O)[C@@H](O)[C@H]2O)c(=O)[nH]1	none (no result: FEN1 inh, WRN helicase inh, POLH inh, POLB inh, Pol iota inh)
Cc1cc(C)c2nc(-c3ccccn3)cc(C(=O)Nn3cnnc3)c2c1	none
CCOC(=O)Cc1csc(SC(C)C(=O)Nc2ccc(NC(C)=O)cc2)n1 (configuration not stated)	POLB inh 89µM
Cn1cccc1-c1cc(C(=O)N/N=C/C=C/c2ccccc2)[nH]n1	Pol kappa inh inconclusive, POLB inh 10µM, Pol iota inh inconclusive
Cc1ccc2c(c1)C1OCCC1C1N2C(=O)C2C(C(=O)O)C3C=CC21O3 (configuration not stated)	POLH inh inconclusive, POLB inh 39.8µM, Pol iota inh inconclusive
COc1cc(OC)cc(C(=O)Nc2ccc(NC(=O)c3ccco3)c(Cl)c2)c1	POLH inh inconclusive, POLB inh inconclusive, Pol iota inh 25µM
O=C(N/N=C/c1cccnc1)c1ccccc1Cl	Pol iota inh inconclusive
CCS(=O)(=O)N1Cc2ccccc2CC1C(=O)Nc1nnc(SCc2c(Cl)cccc2Cl)s1 (configuration not stated)	none
COc1ccc(OC)c(NC(=O)CSc2nc(-c3ccccc3C)nc3cc(=O)[nH]n23)c1	none (no result: WRN helicase inh)
O=C(Nc1nnc(-c2ccncc2)s1)C1CCCO1 (configuration not stated)	POLH inh inconclusive
O=C(Nc1ccc(Cl)c([N+](=O)[O-])c1)c1ccncc1	none
Cc1ccc(C)n1-c1ccc(C(=O)NN)cc1	Pol kappa inh inconclusive, Pol iota inh 15.8µM
Cc1ccc(C(=O)NCC(=O)OCC(=O)c2cccc3ccccc23)cc1	none (no result: WRN helicase inh, POLH inh, POLB inh)
Cc1nc2sc3c(O)cc(=O)[nH]c3c2c(C)c1C	none
CCc1ccccc1NS(=O)(=O)c1ccc2[nH]cc(C(=O)N3CCCCC3)c(=O)c2c1	POLB inh 22µM, Pol iota inh inconclusive (no result: WRN helicase inh)
CCc1ccc(NC(=O)CN(c2ccc(C)cc2)S(=O)(=O)c2cccs2)cc1	none (no result: WRN helicase inh)
O=S(=O)(Nc1cccc2ccccc12)c1cccc2ccccc12	none (no result: WRN helicase inh, POLH inh, POLB inh)
CS(=O)(=O)c1sc(C#N)c2c1C(=O)CC(c1ccccc1)C2 (configuration not stated)	WRN helicase inh 39.8µM, POLH inh inconclusive, Pol iota inh inconclusive
Cc1ccc(-c2cc(C(=O)NC3=NCCS3)c3cc(Br)ccc3n2)o1	POLB inh 79.4µM (no result: Pol kappa inh, FEN1 inh, WRN helicase inh, POLH inh, Pol iota inh)
